# The supplement of paper PMC11001985
# Compound: C#CCNC(=O)CCSSCCC(=O)NCCc1ccc(C=O)c(C=O)c1
# Assay: lysine labeling ratio R10:1 (500 µM / 50 µM probe), SILAC-ABPP in living cells; higher = lower intrinsic lysine reactivity toward the probe, active = 2 or less
# Settings: HeLa; probe concentrations 500 vs 50 µM
# Outline: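 R, given per lysine, is the filtered median high-probe/low-probe MS1 peptide ratio, with the median then taken across forward and reverse replicates. Cells were living SILAC light and heavy HeLa cells in PBS at room temperature, labelled with 50 µM or 500 µM of an alkyne-tagged, disulfide-linked lysine probe. The ceiling applied is 20.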
# Chain of UniProt P35579 (P35579 whole entry): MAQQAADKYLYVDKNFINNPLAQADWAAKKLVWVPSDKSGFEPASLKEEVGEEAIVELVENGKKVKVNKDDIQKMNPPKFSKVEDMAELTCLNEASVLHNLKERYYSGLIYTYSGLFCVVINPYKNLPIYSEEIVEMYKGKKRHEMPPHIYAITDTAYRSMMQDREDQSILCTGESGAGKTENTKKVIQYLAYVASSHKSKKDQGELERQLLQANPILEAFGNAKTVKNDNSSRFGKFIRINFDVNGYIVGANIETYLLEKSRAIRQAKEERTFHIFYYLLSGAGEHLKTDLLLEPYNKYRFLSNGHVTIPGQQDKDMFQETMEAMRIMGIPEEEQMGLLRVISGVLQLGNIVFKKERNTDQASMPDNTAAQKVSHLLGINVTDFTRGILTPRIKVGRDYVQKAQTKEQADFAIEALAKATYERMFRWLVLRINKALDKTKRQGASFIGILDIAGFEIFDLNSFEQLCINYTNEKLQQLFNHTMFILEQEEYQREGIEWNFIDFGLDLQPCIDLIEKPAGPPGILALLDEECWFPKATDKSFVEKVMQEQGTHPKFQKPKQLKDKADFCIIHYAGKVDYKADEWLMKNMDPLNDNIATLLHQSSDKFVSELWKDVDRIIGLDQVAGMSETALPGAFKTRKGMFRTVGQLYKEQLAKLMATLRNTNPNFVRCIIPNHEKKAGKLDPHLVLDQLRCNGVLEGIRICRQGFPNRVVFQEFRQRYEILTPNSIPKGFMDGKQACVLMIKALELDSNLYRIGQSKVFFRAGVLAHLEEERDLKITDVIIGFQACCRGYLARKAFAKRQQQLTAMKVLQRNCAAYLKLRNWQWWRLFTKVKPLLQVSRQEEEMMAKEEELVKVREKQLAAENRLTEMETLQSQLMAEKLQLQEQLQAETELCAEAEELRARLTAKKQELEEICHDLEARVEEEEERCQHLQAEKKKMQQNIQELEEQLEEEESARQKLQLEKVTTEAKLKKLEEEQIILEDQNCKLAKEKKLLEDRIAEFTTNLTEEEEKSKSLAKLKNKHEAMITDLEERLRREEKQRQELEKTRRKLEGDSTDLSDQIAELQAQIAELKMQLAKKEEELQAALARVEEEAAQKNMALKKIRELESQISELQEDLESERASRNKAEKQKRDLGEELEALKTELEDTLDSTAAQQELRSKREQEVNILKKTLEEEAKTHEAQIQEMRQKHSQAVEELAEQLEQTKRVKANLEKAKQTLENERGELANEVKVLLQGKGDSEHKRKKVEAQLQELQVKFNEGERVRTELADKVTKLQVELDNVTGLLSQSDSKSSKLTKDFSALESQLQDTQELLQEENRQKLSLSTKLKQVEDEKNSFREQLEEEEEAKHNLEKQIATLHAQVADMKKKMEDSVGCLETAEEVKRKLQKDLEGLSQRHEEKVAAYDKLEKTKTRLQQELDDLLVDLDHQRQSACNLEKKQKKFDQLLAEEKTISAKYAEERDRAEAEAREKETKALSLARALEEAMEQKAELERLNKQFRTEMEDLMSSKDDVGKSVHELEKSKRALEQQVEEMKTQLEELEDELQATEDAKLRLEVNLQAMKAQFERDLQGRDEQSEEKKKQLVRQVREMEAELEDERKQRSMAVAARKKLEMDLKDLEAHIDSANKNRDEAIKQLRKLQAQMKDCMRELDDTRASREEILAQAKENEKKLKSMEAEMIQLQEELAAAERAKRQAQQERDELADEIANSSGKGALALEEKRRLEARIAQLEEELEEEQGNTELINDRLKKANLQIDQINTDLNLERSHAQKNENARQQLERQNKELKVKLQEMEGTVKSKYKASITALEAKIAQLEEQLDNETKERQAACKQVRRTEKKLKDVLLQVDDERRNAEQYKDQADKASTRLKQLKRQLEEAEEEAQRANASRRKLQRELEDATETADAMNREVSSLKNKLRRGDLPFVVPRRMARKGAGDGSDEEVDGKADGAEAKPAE
# Chain of UniProt Q6YHK3 (Q6YHK3 whole entry): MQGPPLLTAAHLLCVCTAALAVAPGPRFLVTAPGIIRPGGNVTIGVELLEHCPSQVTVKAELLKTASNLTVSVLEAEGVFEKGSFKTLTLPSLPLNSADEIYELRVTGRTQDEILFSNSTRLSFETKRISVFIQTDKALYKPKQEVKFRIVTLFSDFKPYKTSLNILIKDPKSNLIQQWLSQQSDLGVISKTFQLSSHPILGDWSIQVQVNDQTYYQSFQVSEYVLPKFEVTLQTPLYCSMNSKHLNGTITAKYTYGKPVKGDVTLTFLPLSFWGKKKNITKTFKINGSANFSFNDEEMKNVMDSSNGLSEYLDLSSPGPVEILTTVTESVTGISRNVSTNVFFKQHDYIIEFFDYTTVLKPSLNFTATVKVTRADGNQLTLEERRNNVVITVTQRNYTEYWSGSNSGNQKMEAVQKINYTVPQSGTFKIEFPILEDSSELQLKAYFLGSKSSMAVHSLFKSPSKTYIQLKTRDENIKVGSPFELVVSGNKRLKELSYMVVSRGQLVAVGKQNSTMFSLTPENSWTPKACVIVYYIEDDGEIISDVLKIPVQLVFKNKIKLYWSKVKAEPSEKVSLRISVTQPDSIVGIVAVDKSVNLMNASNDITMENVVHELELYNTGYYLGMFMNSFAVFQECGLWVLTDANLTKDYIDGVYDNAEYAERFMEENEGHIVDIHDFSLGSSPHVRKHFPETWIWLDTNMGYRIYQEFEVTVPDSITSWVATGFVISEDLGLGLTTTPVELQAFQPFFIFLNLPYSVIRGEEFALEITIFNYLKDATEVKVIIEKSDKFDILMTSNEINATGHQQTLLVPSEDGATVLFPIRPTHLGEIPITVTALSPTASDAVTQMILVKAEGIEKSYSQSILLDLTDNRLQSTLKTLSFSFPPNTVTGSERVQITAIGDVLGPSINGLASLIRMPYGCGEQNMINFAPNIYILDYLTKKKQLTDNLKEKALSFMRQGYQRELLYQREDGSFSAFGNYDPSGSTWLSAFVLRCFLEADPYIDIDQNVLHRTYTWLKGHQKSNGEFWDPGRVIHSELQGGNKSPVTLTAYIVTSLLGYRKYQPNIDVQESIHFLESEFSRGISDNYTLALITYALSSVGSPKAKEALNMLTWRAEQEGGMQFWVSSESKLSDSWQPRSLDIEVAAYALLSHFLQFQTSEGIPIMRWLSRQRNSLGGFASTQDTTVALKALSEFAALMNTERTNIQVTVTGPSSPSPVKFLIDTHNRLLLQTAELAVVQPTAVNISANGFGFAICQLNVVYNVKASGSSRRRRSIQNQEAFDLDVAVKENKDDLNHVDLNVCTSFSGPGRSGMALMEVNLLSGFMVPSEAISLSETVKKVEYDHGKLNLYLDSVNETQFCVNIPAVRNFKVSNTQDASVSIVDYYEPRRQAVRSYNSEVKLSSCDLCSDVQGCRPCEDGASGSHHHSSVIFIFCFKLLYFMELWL
# Chain of UniProt Q9HCJ1 (Q9HCJ1 whole entry): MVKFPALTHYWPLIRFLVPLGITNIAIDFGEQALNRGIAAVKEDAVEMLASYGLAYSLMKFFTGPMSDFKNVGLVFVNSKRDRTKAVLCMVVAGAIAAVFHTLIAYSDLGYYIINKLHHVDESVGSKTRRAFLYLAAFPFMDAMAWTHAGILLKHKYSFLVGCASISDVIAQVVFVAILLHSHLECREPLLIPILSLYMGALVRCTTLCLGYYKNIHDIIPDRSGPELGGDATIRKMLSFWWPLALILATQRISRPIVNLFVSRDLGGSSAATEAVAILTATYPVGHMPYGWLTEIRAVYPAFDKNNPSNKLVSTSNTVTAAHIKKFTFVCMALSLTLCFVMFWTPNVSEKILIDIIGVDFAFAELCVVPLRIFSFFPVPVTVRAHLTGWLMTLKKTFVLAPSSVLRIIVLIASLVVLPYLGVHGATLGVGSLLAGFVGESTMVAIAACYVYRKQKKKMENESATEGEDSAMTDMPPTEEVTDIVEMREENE
# Chain of UniProt P56192 (P56192 whole entry): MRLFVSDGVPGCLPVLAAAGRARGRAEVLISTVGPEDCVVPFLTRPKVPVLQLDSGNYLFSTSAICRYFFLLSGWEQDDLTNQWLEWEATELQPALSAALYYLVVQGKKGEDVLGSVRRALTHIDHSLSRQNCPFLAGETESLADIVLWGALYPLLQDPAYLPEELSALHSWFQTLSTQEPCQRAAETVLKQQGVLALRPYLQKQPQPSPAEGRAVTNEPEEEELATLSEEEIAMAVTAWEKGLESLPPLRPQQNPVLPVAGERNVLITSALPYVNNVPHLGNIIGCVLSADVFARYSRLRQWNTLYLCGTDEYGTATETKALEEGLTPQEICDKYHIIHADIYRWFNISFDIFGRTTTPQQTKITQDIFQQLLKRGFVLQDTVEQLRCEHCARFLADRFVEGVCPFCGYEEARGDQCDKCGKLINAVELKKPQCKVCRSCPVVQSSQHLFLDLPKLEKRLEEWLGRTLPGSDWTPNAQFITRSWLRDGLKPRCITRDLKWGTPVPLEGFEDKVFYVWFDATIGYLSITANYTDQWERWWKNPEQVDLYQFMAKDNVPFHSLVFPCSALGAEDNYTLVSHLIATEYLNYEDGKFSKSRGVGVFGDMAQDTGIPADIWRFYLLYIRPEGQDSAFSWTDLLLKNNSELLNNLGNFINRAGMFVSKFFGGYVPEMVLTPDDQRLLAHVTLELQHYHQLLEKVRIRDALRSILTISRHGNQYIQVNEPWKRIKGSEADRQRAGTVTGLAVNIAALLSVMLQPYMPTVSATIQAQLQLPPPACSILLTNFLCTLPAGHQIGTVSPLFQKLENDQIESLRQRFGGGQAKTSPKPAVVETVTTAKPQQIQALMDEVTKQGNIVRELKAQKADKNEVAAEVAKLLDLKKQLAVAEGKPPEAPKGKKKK
# Chain of UniProt Q99623 (Q99623 whole entry): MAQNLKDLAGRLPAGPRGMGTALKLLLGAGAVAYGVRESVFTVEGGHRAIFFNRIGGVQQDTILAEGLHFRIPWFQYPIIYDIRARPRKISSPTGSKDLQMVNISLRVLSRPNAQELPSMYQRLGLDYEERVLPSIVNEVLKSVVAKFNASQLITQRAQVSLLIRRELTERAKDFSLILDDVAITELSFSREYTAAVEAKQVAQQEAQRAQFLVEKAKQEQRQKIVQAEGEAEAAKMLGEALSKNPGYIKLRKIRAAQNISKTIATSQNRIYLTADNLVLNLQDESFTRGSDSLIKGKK
row,Target,lysine labeling ratio R10:1
1,PLXNB2 (lysine site: K322) (UniProt O15031),0.663 (active)
2,UniProt P62805 (lysine site: K92),7.01 (inactive)
3,FLNA (lysine site: K704) (UniProt P21333),1.61 (active)
4,MYH9 (lysine site: K1828) (UniProt P35579),2.77 (inactive)
5,ANKH (lysine site: K127) (UniProt Q9HCJ1),0.684 (active)
6,L1CAM (lysine site: K515) (UniProt P32004),1.77 (active)
7,SDC2 (lysine site: K134) (UniProt P34741),3.52 (inactive)
8,FAS (lysine site: K100) (UniProt P25445),1.44 (active)
9,UniProt P62280 (lysine site: K30),4.32 (inactive)
10,HSP90B1 (lysine site: K733) (UniProt P14625),3.26 (inactive)
11,ENO1 (lysine site: K422) (UniProt P06733),2.65 (inactive)
12,AK2 (lysine site: K28) (UniProt P54819),10.2 (inactive)
13,CD109 (lysine site: K567) (UniProt Q6YHK3),3.37 (inactive)
14,UniProt Q99623 (lysine site: K200),2.34 (inactive)
15,PTPRF (lysine site: K994) (UniProt P10586),4.54 (inactive)
16,MARS (lysine site: K726) (UniProt P56192),0.748 (active)
17,ATP1B1 (lysine site: K216) (UniProt P05026),4.23 (inactive)
18,UniProt Q9HDC9 (lysine site: K356),2.37 (inactive)
19,CD109 (lysine site: K1022) (UniProt Q6YHK3),0.98 (active)
20,IGF2R (lysine site: K527) (UniProt P11717),2.81 (inactive)

row,Target,lysine labeling ratio R10:1
1,ANXA3 (lysine site: K184) (UniProt P12429),1.13 (active)
2,APP (lysine site: K522) (UniProt P05067),5.65 (inactive)
3,SDC4 (lysine site: K104) (UniProt P31431),3.81 (inactive)
4,HEXB (lysine site: K517) (UniProt P07686),2.41 (inactive)
5,UniProt Q15149 (lysine site: K2846),3.06 (inactive)
6,COL5A1 (lysine site: K69) (UniProt P20908),2.04 (inactive)
7,FH (lysine site: K66) (UniProt P07954),2.79 (inactive)
8,UniProt P62899 (lysine site: K75),2.92 (inactive)
9,PLXNA3 (lysine site: K622) (UniProt P51805),1.94 (active)
10,SLC39A6 (lysine site: K156) (UniProt Q13433),3.23 (inactive)
11,UniProt P62701 (lysine site: K233),4.48 (inactive)
12,LAMC1 (lysine site: K1584) (UniProt P11047),3.72 (inactive)
13,SEMA3C (lysine site: K613) (UniProt Q99985),5.77 (inactive)
14,TCP1 (lysine site: K272) (UniProt P17987),2.44 (inactive)
15,UniProt P07437 (lysine site: K58),2.92 (inactive)
16,DISP1 (lysine site: K380) (UniProt Q96F81),2.05 (inactive)
17,UniProt O60462 (lysine site: K755),2.55 (inactive)
18,FAT1 (lysine site: K894) (UniProt Q14517),2.53 (inactive)
19,MYH9 (lysine site: K910) (UniProt P35579),4.64 (inactive)
20,IGF2R (lysine site: K1104) (UniProt P11717),3.26 (inactive)
